Inconclusive results are not listed. Where a call stands in place of a potency, no number is given. Values without a mark were called inactive. Activity calls are given as the source filed them. Unless noted, calls come from the whole dose curve; as a rule, active = well fitted curve in the direction sought with a large enough effect in the repeat runs; inconclusive = weak or mixed curves; inactive = no such curve, though single readings can be large; an effect the other way counts as inactive or inconclusive.
Key:
[1] = qHTS assay to identify aromatase inhibitors - cell viability counter screen (AID 743084);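 note: cells stimulated with testosterone during compound exposure; nearly all actives have a fitted effect of over 55% in size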; note: potency is the fitted concentration of half-maximal effect
[2] = biological target: Aryl hydrocarbon receptor (Homo sapiens) (UniProt P35869); test: qHTS assay to identify small molecule that activate the aryl hydrocarbon receptor (AhR) signaling pathway (AID 743085);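 note: HG2L7.5c1 human HepG2 liver cells with stably integrated DRE-driven firefly reporter; series mostly up to about 70 µM; nearly all actives have a fitted effect of over 15% in size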
Aryl hydrocarbon receptor (Homo sapiens), sequence (P35869 whole entry, looked up): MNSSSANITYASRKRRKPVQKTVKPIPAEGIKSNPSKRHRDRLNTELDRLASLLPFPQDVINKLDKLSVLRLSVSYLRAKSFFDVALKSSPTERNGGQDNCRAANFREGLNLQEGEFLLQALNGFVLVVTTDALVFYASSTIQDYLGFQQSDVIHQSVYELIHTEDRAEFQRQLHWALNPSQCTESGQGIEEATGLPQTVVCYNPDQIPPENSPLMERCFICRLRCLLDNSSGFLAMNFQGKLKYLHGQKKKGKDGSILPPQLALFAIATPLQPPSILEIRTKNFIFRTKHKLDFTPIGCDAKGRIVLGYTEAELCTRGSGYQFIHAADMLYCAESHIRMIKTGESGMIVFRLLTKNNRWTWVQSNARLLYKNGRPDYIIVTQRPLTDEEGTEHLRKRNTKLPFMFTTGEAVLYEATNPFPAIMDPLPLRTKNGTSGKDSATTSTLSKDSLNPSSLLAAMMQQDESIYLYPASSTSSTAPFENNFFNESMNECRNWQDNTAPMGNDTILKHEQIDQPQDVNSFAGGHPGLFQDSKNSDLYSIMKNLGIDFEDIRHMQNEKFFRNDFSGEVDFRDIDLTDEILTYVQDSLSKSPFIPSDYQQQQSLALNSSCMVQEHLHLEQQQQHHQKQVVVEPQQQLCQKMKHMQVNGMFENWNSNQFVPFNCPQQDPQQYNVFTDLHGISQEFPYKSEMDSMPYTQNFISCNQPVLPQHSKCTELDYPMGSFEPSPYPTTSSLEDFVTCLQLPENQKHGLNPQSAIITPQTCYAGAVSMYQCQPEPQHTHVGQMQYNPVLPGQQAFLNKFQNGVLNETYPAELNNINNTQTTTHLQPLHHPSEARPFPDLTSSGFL
Outline: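 HepG2 cells stably carrying a 20-DRE firefly luciferase reporter (HG2L7.5c1) treated with compound for 24 hr at 37C. Luciferase read by ONE-Glo luminescence, with CellTiter-Fluor viability read first.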

[3] = qHTS assay to identify small molecule that activate the aryl hydrocarbon receptor (AhR) signaling pathway - cell viability counter screen (AID 743086);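 note: HepG2 liver cells carrying the AhR DRE luciferase reporter; series mostly up to about 70 µM; nearly all actives have a fitted effect of over 45% in size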
Outline: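 HepG2-AhR-luc (HG2L7.5c1) cells, 4000/well, treated 24 h at 37 C with compound; viability measured as CellTiter-Fluor fluorescence after 30 min in the same wells as the luciferase read.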

[4] = biological target: Peroxisome proliferator-activated receptor gamma (Homo sapiens) (UniProt P37231); test: qHTS assay to identify small molecule agonists of the peroxisome proliferator-activated receptor gamma (PPARg) signaling pathway (AID 743094; active = well fitted activation curve with a large enough effect in the signal ratio in the repeat runs, not every such curve was filed as active; the % refers to the signal ratio; note: potency is the fitted concentration of half-maximal effect)
Peroxisome proliferator-activated receptor gamma (Homo sapiens), sequence (P37231 whole entry, looked up): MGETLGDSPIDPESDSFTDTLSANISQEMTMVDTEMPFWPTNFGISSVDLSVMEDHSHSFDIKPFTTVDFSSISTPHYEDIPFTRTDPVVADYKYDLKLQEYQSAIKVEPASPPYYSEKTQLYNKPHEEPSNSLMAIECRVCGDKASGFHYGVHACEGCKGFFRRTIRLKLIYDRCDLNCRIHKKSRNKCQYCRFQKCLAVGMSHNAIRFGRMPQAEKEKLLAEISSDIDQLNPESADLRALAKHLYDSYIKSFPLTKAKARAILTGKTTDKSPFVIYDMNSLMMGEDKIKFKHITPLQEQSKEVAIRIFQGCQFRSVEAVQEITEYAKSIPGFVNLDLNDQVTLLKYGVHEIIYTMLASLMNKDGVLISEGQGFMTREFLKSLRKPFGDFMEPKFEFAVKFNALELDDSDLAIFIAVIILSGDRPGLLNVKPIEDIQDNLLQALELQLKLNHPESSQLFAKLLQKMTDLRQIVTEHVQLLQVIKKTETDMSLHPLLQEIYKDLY
Outline: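 GeneBLAzer PPARg UAS-bla HEK293H cells carrying a stably integrated beta-lactamase reporter were pre-incubated 5 h at 37C, then exposed to compounds in DMSO for 17 h at 37C; LiveBLAzer B/G FRET substrate was added for 1 h at room temperature and fluorescence read.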

[5] = biological target: Peroxisome proliferator-activated receptor gamma (Homo sapiens) (UniProt P37231); test: qHTS assay to identify small molecule antagonists of the peroxisome proliferator-activated receptor gamma (PPARg) signaling pathway (AID 743191; calls by dose curve; note: series mostly up to about 63 µM; nearly all actives have a fitted effect of over 30% in size)
Outline: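 GeneBLAzer PPARg UAS-bla HEK293H cells, 5 h post-plating, exposed to compounds 17 h at 37C. LiveBLAzer B/G FRET substrate added for 1 h at room temperature; beta-lactamase reporter read by fluorescence intensity.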

[6] = qHTS assay to identify small molecule antagonists of the peroxisome proliferator-activated receptor gamma (PPARg) signaling pathway - cell viability counter screen (AID 743194); note: nearly all actives have a fitted effect of over 55% in size
Outline: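 Cytotoxicity counter screen in PPARg-bla HEK293H cells, same wells as reporter assay. Compounds plus 50 nM rosiglitazone (final) for 17 h at 37 C, then viability read by CellTiter-Glo luminescence.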

[7] = qHTS assay for small molecule agonists of the antioxidant response element (ARE) signaling pathway (AID 743202; active = well fitted activation curve with a large enough effect in the signal ratio in the repeat runs, not every such curve was filed as active; the % refers to the signal ratio)
Outline: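 ARE-bla HepG2 cells (beta-lactamase reporter under the antioxidant response element), plated 5 hours, then exposed to compounds 16 hours at 37 C. LiveBLAzer B/G FRET substrate added for 2 hours at room temperature; fluorescence intensity read.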

[8] = qHTS assay for small molecule agonists of the antioxidant response element (ARE) signaling pathway - cell viability counter screen (AID 743203; calls by dose curve; note: nearly all actives have a fitted effect of over 55% in size)
Outline: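 CellSensor ARE-bla HepG2 cells, 2,000 per well, rested 5 hrs at 37C/5% CO2, then exposed to compound in DMSO for 16 hrs; viability read as CellTiter-Glo luminescence after 30 min at room temperature, in the reporter wells.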

[9] = qHTS assay for small molecule activators of the heat shock response signaling pathway - cell viability counter screen (AID 743209); note: nearly all actives have a fitted effect of over 50% in size
Outline: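 CellSensor HSE-bla HeLa cells, plated overnight at 37 C/5% CO2, were exposed to compounds in DMSO for 5 h at 37 C. Viability was then read in the same wells by CellTiter-Glo luminescence after 30 min at room temperature.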

[10] = qHTS assay for small molecule activators of the heat shock response signaling pathway (AID 743210; active = well fitted activation curve with a large enough effect in the signal ratio in the repeat runs, with a control signal flat, not every such curve was filed as active; the % refers to the signal ratio; note: series mostly up to about 63 µM)
Outline: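 HSE-bla HeLa cells (beta-lactamase reporter under heat shock response elements), plated overnight, then exposed to compounds 5 h at 37 C; LiveBLAzer B/G FRET substrate added, 2.5 h at room temperature, fluorescence intensity read.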

[11] = qHTS assay to identify small molecule agonists of the peroxisome proliferator-activated receptor delta (PPARd) signaling pathway - cell viability counter screen (AID 743211); note: nearly all actives have a fitted effect of over 55% in size
Outline: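 PPARd-bla HEK293H cells (3000/well) were pre-incubated 5 h at 37 C, then exposed to compound for 17 h at 37 C. After 2 h with LiveBLAzer substrate, CellTiter-Glo was added to the same wells; luminescence read after 30 min at room temperature.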

[12] = biological target: Peroxisome proliferator-activated receptor delta (Homo sapiens) (UniProt Q03181); test: qHTS assay to identify small molecule agonists of the peroxisome proliferator-activated receptor delta (PPARd) signaling pathway (AID 743212; calls by dose curve)
Peroxisome proliferator-activated receptor delta (Homo sapiens), sequence (Q03181 whole entry, looked up): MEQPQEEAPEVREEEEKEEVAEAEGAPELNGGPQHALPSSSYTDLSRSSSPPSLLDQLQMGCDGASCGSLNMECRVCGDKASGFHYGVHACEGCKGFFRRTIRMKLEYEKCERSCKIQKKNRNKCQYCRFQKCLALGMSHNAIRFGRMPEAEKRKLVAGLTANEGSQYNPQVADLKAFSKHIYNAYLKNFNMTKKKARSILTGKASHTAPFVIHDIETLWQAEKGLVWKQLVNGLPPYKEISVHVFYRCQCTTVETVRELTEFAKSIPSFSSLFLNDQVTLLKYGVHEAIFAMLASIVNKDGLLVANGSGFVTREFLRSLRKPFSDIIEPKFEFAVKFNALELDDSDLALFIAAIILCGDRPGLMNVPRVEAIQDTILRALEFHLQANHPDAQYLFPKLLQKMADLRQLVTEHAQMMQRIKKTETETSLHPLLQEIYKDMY
Outline: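 GeneBLAzer UAS-bla HEK293H cells carrying a PPARδ construct were exposed to compounds at 37 °C. Beta-lactamase activity was read by FRET fluorescence after 2 h at room temperature with LiveBLAzer B/G substrate.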

[13] = biological target: Peroxisome proliferator-activated receptor delta (Homo sapiens) (UniProt Q03181); test: qHTS assay to identify small molecule antagonists of the peroxisome proliferator-activated receptor delta (PPARd) signaling pathway (AID 743215; active = well fitted inhibition curve with a large enough effect in the signal ratio in the repeat runs, not every such curve was filed as active; the % refers to the signal ratio;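 note: cells stimulated with agonist L165041 at 300 nM final during compound exposure; series mostly up to about 62 µM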)
Outline: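 PPARd UAS-bla HEK293H cells were pre-incubated 5 h at 37 C, then given test compounds in DMSO plus agonist L165041 (300 nM final). After 17 h at 37 C, beta-lactamase FRET substrate was added; fluorescence read after 2 h at room temperature.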

[14] = biological target: Bile acid receptor (Homo sapiens) (UniProt Q96RI1); test: qHTS assay to identify small molecule antagonists of the farnesoid-X-receptor (FXR) signaling pathway (AID 743217; active = well fitted inhibition curve with a large enough effect in the signal ratio in the repeat runs, not every such curve was filed as active; the % refers to the signal ratio)
Bile acid receptor (Homo sapiens), sequence (Q96RI1 whole entry, looked up): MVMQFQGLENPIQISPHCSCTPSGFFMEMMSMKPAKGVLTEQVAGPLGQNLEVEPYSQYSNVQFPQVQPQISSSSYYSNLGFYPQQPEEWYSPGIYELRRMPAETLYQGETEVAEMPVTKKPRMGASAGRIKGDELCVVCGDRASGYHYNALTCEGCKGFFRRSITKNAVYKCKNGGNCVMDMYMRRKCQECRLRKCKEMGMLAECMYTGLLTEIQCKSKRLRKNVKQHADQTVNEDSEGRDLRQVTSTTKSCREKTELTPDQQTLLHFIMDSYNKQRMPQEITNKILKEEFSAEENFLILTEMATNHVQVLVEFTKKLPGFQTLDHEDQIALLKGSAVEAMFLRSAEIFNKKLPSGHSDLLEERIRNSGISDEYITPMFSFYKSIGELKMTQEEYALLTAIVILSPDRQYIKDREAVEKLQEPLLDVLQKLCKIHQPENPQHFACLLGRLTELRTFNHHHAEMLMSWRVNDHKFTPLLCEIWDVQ
Outline: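 FXR-UAS-bla HEK 293T cells pre-incubated 5 h at 37 °C, then exposed to compounds with chenodeoxycholic acid (50 uM final) for 16 h at 37 °C. Beta-lactamase reporter read by LiveBLAzer B/G FRET substrate fluorescence after 2 h at room temperature.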

[15] = biological target: Bile acid receptor (Homo sapiens) (UniProt Q96RI1); test: qHTS assay to identify small molecule agonists of the farnesoid-X-receptor (FXR) signaling pathway (AID 743220; active = well fitted activation curve with a large enough effect in the signal ratio in the repeat runs, not every such curve was filed as active; the % refers to the signal ratio)
Outline: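 Beta-lactamase reporter under UAS control in GeneBLAzer FXR HEK 293T cells (5000/well) measured with LiveBLAzer FRET substrate after 2 h at room temperature. Compound exposure lasted 16 h at 37C.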

[16] = qHTS assay to identify small molecule antagonists of the farnesoid-X-receptor (FXR) signaling pathway - cell viability counter screen (AID 743221; active = well fitted cell-killing curve with a large enough effect in the repeat runs, not every such curve was filed as active; note: nearly all actives have a fitted effect of over 50% in size)
Outline: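 GeneBLAzer FXR-UAS-bla HEK 293T cells, compound plus chenodeoxycholic acid (50 uM final), 16 h at 37 C. CellTiter-Glo added to the same wells after the beta-lactamase read; luminescence read after 30 min at room temperature as viability.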

[17] = biological target: Vitamin D3 receptor (Homo sapiens) (UniProt P11473); test: qHTS assay to identify small molecule agonists of the vitamin D receptor (VDR) signaling pathway (AID 743222; calls by dose curve)
Vitamin D3 receptor (Homo sapiens), sequence (P11473 whole entry, looked up): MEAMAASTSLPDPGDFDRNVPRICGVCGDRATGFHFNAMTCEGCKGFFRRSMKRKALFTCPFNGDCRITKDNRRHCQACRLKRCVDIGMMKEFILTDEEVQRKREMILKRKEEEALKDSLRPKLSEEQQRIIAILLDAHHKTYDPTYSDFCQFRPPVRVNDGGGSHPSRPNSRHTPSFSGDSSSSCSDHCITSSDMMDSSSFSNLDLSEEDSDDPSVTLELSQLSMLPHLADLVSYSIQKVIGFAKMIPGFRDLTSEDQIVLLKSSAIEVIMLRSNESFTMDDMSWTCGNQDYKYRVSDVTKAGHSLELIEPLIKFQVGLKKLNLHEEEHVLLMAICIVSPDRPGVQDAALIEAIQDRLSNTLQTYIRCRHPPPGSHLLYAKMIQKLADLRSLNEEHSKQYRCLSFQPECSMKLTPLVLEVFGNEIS
Outline: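 VDR-bla cells were plated 4 h at 37C/5% CO2, then exposed to compounds in DMSO for 16 h. After LiveBLAzer B/G FRET substrate addition and 2 h at room temperature, beta-lactamase reporter fluorescence was read.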

[18] = qHTS assay to identify small molecule agonists of the farnesoid-X-receptor (FXR) signaling pathway - cell viability counter screen (AID 743218); note: nearly all actives have a fitted effect of over 45% in size
Outline: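 FXR-UAS-bla HEK 293T cells, plated 5 h at 37 C, were exposed to compounds for 16 h at 37 C. CellTiter-Glo was then added to the same wells as the bla readout; luminescence read after 30 min at room temperature.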

[19] = biological target: Vitamin D3 receptor (Homo sapiens) (UniProt P11473); test: qHTS assay to identify small molecule antagonists of the vitamin D receptor (VDR) signaling pathway (AID 743223; active = well fitted inhibition curve with a large enough effect in the signal ratio in the repeat runs, not every such curve was filed as active; the % refers to the signal ratio)
Outline: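 VDR-bla cells were treated with compound plus 3 nM final 1alpha,25-dihydroxyvitamin D3 for 16 h at 37C. Beta-lactamase reporter read by B/G FRET substrate fluorescence after 2 h at room temperature. qHTS format.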

[20] = qHTS assay to identify small molecule antagonists of the peroxisome proliferator-activated receptor delta (PPARd) signaling pathway - cell viability counter screen (AID 743213); note: nearly all actives have a fitted effect of over 50% in size
Outline: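 HEK293H PPARd UAS-bla cells, 5 h pre-incubation, compound + L165041 300 nM final, 17 h 37 C; B/G FRET substrate 2 h RT; then CellTiter-Glo 30 min RT, luminescence.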

| SMILES | Potency [1] | Potency [2] | Potency [3] | Potency [4] | Potency [5] | Potency [6] | Potency [7] | Potency [8] | outcome [9] | outcome [10] | Potency [11] | Potency [12] | outcome [13] | outcome [14] | outcome [15] | Potency [16] | outcome [17] | Potency [18] | outcome [19] | Potency [20] |
| --- | --- | --- | --- | --- | --- | --- | --- | --- | --- | --- | --- | --- | --- | --- | --- | --- | --- | --- | --- | --- |
| CC(C)(C)c1ccc(CCC=O)cc1 | inactive | inactive | inactive | inactive | inactive | inactive | inactive | inactive | inactive | inactive | inactive | inactive | inactive | inactive | inactive | inactive | inactive |  |  |  |
| COC(=O)C(C)(C)C | inactive | inactive | inactive | inactive | inactive | inactive | inactive | inactive | inactive | inactive | inactive |  |  | inactive | inactive | inactive | inactive | inactive | inactive |  |
| CO[C@@H]1COCC[C@@H]1N[C@@H]1CC[C@@](C(=O)N2CCc3ncc(C(F)(F)F)cc3C2)(C(C)C)C1 | inactive | inactive | inactive | inactive | inactive | inactive | inactive | inactive | inactive | inactive | inactive |  | inactive |  |  | inactive | inactive | inactive | inactive |  |
| CCCCCCCCCCCCN1CCOCC1 | inactive | inactive | inactive | inactive | inactive | inactive | inactive | inactive | inactive | inactive | inactive | inactive | inactive |  |  | inactive | inactive | inactive |  |  |
| SCCOCCOCCS | inactive | inactive | inactive | inactive | inactive | inactive |  | inactive | inactive | inactive | inactive |  | inactive |  |  | inactive | inactive | inactive |  | inactive |
| N#C[C@@H]1CC(F)(F)CN1C(=O)CNC1CC2CCC(C1)N2c1ncccn1 (stereo partly drawn) | inactive | inactive | inactive | inactive | inactive | inactive | inactive | inactive | inactive |  | inactive |  | inactive | inactive | inactive | inactive |  |  |  | inactive |
| Cc1ccc2c(Cl)cc(Cl)c(O)c2n1 | 23.7 µM (active) | inactive | inactive | 9.52 µM (active) | inactive | inactive | inactive | inactive | inactive | inactive | inactive |  |  |  |  | inactive | inactive |  | inactive | inactive |
| NC(=O)c1ccccc1 | inactive | inactive | inactive | inactive | inactive | inactive | inactive | inactive | inactive | inactive | inactive |  |  | inactive | inactive | inactive | inactive |  | inactive | inactive |

Reference: PubChem BioAssay (Tox21)
